Measured values from PubChem BioAssay AID720526 (National Center for Advancing Translational Sciences (NCATS), 2013).
Records with an inconclusive call do not appear. The source made the active and inactive calls. Calls come from the whole dose curve; as a rule, active = well fitted activation curve with a large enough effect; inconclusive = small, poorly fitted or top-dose-only effect; inactive = no such curve, though single readings can be large or run the other way.

Assay: qHTS Assay for NPC1 Promoter Activators: Hit Validation Using Renila Luciferase Read-Out for NPC1; for activity change, positive = activation: % of control where 0% means no effect
Conditions: Huh7 NPC1 promoter-luciferase reporter, luminescence, 24 h; series mostly up to 76.9 µM; activity change, positive = activation: at the top concentration
Method in brief: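 Luciferase reporter read-out: promoter activation measured by luminescence after 10 min with detection reagent at room temperature. Cells were Huh7 with a stable NPC promoter-luciferase construct, treated 24 h at 37 deg C.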
Potency is the fitted concentration of half-maximal effect.

Row | SMILES | activity change, positive = activation | Potency
1 | CCOC(=O)c1ccc(-c2nnc(-c3ccc(Cl)cc3Cl)o2)cc1 | -0.889% (inactive) | 
2 | CC(=O)Nc1ccc(-c2csc(Nc3ncccn3)n2)cc1 | 4.37% (inactive) | 
3 | COc1ccc(C(c2nnnn2CCc2ccccc2)N2CCN(C3CCCC3)CC2)cc1 (centres undefined) |  | 13 µM (active)
4 | FC(F)(F)c1ccc(Nc2nnnc3ccccc23)cc1 | -69% (inactive) | 
5 | Cc1c(C(O)CN2CCN(Cc3ccc4c(c3)OCO4)CC2)c2ccccc2n1C (centres undefined) | 13.3% (inactive) | 
6 | CCC(=O)NC(=S)Nc1ccc(N2CCOCC2)cc1 | 14.4% (inactive) | 
7 | COc1ccc(OC)c(S(=O)(=O)N2CCN3CCCC3C2)c1 (centres undefined) |  | 32.8 µM (active)
8 | CCCN(CCC)CCCNC(=O)c1cc2cc3ccc(Cl)cc3nc2o1 | -34% (inactive) | 
9 | COCCNC(=O)Cn1nc(-c2ccccc2)c2ccccc2c1=O | 1.18% (inactive) | 
10 | CCOC(=O)C1(Cc2cccc(Cl)c2)CCCN(C(=O)CCSC)C1 (centres undefined) | -3% (inactive) | 
11 | CC1CN(C(=O)c2ccncc2)CC(C)O1 (centres undefined) | -24.2% (inactive) | 
12 | Cn1c(CCN2CCN(c3ccccc3)CC2)nc2cc(NC(=O)c3ccco3)ccc21 | -43.4% (inactive) | 
13 | COc1ccc(NC(=O)CSc2ccc([N+](=O)[O-])cc2)cc1S(=O)(=O)N1CCOCC1 | 7.39% (inactive) | 
14 | Cc1nc(-c2ccc(S(=O)(=O)Oc3ccc(Cl)cc3Cl)s2)cs1 | -47.3% (inactive) | 
15 | Cc1ccc(C#N)c(SCC(=O)Nc2nccs2)n1 | -7.61% (inactive) | 
16 | CCOC(=O)c1ccc(NC(=O)Oc2cc(C)c(Cl)cc2C(C)C)cc1 | -15.9% (inactive) | 
17 | O=[N+]([O-])c1cnccc1Nc1ccc(F)cc1 | -10.4% (inactive) | 
18 | CC(Sc1ncnc2c1cnn2-c1ccccc1)C(=O)Nc1ccc(N2CCOCC2)cc1 (centres undefined) | -18% (inactive) | 
19 | NC(=O)COC(=O)c1ccc2noc(-c3ccccc3)c2c1 | 0.358% (inactive) | 
20 | COC(=O)c1cn(NC(=O)C2CCCCC2)c(=O)c2ccccc12 | 8.18% (inactive) | 

Row | SMILES | activity change, positive = activation | Potency
21 | Nc1c(N(CCO)C(=O)/C=C/c2ccco2)c(=O)[nH]c(=O)n1Cc1ccccc1 | 13.3% (inactive) | 
22 | CCc1cc(C(=O)Nc2ccccc2)cs1 | -45.1% (inactive) | 
23 | Cc1ccc(C(=O)c2cn[nH]c2-c2ccccc2O)cc1 | -17.1% (inactive) | 
24 | CCCCCCC(=O)Nc1ccc(C(=O)N/N=C/c2cccnc2)cc1 | -21.7% (inactive) | 
25 | Cc1nn(CCCC(=O)NCc2ccc(F)cc2)c(C)c1[N+](=O)[O-] | -8.33% (inactive) | 
26 | CCCOP(=O)(c1ccc(N(C)C)cc1)C(O)c1cccnc1 (centres undefined) | 5.33% (inactive) | 
27 | Nc1ccccc1C(=O)N/N=C1/C2CN3CCN(C2)CC1(Cc1ccccc1)C3 | -10.4% (inactive) | 
28 | O=C(NNC(=O)C1COc2ccccc2O1)c1ccccc1O (centres undefined) | -71% (inactive) | 
29 | CC1CCc2sc(C(=O)NNC(=S)NC3CC3)cc2C1 (centres undefined) | -42.4% (inactive) | 
30 | COc1ccccc1C(=O)Nc1nnc(SCC(=O)NC2CCCC2)s1 | 18.1% (inactive) | 
31 | CCOC(=O)c1cc2sccc2n1CC(=O)N1CCCc2ccccc21 | 0.273% (inactive) | 
32 | CC1CC(C)CN(CC(=O)N2CCOCC2)C1 (centres undefined) | 9.94% (inactive) | 
33 | CC(Sc1nnc(C(F)(F)F)n1C)C(=O)Nc1ccc(S(N)(=O)=O)cc1 (centres undefined) | -6.53% (inactive) | 
34 | O=C(NCCc1c[nH]c2ccccc12)C(=O)NCC(c1ccco1)N1CCN(c2ccccc2F)CC1 (centres undefined) | -31.8% (inactive) | 
35 | COC(=O)c1ccc(NC(=O)c2ccc3nc(C)sc3c2)cc1 | -9.33% (inactive) | 
36 | Brc1ccccc1-c1nnc(CSc2nnc3sc4ccccc4n23)o1 | 3.11% (inactive) | 
37 | CCN(Cc1nc2cc(Cl)ccc2c(=O)[nH]1)C(=O)C1CC(=O)N(c2cccc3ccccc23)C1 (centres undefined) | 13.5% (inactive) | 
38 | O=C(CCc1cccc(Cl)c1)NC1CCCN(Cc2ccccc2F)C1 (centres undefined) | 8.73% (inactive) | 
39 | CCOC(=O)c1ccccc1NC(=O)CSc1nnc(Cc2cccn2C)n1-c1ccc(F)cc1 |  | 46.3 µM (active)
